# Experimental data: PMC7862700, “An all-to-all approach to the identification of sequence-specific readers for epigenetic DNA modifications on cytosine”
# Tests used:
# Test in all cases: DAPPL (digital affinity profiling via proximity ligation, sequencing); 10 mM Tris-HCl pH 7.5, 50 mM NaCl, 1 mM DTT, 4% glycerol, room temperature, 30 min; GST-TFs on glutathione beads, 16-mer random dsDNA library, 0.1% formaldehyde crosslink after washing; high values mean tight binding
# FEV = target: T1, FEV (Homo sapiens, UniProt Q99581 1-238); settings: protein: recombinant; tags: N-terminal GST; dsDNA, one strand shown
# T1 sequence: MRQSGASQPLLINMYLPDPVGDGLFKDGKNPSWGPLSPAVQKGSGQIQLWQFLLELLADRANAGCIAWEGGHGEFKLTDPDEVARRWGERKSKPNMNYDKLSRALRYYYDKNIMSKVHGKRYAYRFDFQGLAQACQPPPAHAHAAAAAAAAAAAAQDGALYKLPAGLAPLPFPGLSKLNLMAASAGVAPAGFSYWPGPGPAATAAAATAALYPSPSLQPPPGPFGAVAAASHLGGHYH
# Procedure, shortened: (§1)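 A tag-only sample was pooled with DNA-barcoded human transcription factors that had been expressed in yeast as GST fusions and captured on glutathione beads. The pools were incubated for 30 min at room temperature with 200 nmole of a random double-stranded 16-mer DNA library in Tris/NaCl/DTT/glycerol buffer, then washed, crosslinked with 0.1% formaldehyde, proximity-ligated (BsaI/T4 ligase, 1 h, 37 °C), PCR-amplified and sequenced on an Illumina NextSeq500. Binding signal is each hexamer's read frequency for a factor divided by its frequency for the tag-only sample.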
# ETV5 = ETV5 (Homo sapiens, UniProt P41161 1-510); settings: protein: recombinant; tags: N-terminal GST; dsDNA, one strand shown
# Procedure, shortened: as §1
# HSF1 = HSF1 (Homo sapiens, UniProt Q00613 1-529); settings: protein: recombinant; tags: N-terminal GST; chain copies: 3; dsDNA, one strand shown
# Procedure, shortened: as §1
# SPIC = target: T2, SPIC (Homo sapiens, UniProt Q8N5J4 1-248); settings: protein: recombinant; tags: N-terminal GST; dsDNA, one strand shown
# T2 sequence: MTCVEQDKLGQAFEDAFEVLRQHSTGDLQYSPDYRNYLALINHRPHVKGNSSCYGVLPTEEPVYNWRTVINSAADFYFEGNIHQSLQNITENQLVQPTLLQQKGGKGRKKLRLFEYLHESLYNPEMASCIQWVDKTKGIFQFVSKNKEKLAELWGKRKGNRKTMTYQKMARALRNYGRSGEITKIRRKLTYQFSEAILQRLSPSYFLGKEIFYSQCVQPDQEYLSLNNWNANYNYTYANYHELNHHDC
# Procedure, shortened: as §1
# ELF4 = ELF4 (Homo sapiens, UniProt Q99607 1-663); settings: protein: recombinant; tags: N-terminal GST; dsDNA, one strand shown
# Procedure, shortened: as §1
# ELK4 = target: T3, ELK4 (Homo sapiens, UniProt P28324-2 1-405); settings: protein: recombinant; tags: N-terminal GST; dsDNA, one strand shown
# T3 sequence: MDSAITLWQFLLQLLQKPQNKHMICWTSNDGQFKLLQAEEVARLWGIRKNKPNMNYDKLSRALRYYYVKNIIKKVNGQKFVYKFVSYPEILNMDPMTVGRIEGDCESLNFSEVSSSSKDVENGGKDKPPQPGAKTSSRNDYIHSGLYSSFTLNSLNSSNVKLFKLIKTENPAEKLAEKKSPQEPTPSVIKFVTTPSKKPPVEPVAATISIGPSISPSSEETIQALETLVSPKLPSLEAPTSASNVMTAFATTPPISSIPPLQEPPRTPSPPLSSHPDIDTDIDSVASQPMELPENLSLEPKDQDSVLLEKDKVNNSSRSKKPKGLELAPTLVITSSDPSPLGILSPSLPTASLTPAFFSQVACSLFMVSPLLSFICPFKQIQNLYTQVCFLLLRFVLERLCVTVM
# Procedure, shortened: as §1
# ETV2 = target: T4, ETV2 (Homo sapiens, UniProt O00321 1-342); settings: protein: recombinant; tags: N-terminal GST; dsDNA, one strand shown
# T4 sequence: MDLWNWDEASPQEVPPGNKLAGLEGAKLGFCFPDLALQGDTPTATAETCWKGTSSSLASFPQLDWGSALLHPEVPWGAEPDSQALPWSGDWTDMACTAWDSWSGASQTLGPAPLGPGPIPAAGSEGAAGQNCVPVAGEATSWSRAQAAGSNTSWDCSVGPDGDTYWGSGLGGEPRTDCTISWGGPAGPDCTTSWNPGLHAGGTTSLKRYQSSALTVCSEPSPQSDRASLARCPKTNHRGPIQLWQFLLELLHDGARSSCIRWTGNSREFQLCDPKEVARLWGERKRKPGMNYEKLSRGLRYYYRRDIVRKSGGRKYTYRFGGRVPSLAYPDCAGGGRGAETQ
# Procedure, shortened: as §1
# ELF3 = target: T5, ELF3 (Homo sapiens, UniProt P78545 1-371); settings: protein: recombinant; tags: N-terminal GST; dsDNA, one strand shown
# T5 sequence: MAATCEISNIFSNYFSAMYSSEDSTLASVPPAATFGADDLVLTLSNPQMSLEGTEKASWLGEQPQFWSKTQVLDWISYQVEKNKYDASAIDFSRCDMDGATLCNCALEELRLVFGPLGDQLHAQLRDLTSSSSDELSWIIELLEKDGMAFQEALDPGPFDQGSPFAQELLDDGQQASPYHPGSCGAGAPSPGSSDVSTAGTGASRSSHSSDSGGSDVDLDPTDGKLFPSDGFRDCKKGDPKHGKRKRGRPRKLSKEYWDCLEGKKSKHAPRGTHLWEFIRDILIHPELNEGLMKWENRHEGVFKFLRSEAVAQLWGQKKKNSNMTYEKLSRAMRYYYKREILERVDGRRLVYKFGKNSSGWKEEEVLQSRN
# Procedure, shortened: as §1
# CRX = CRX (Homo sapiens, UniProt O43186 1-299); settings: protein: recombinant; tags: N-terminal GST; dsDNA, one strand shown
# Procedure, shortened: as §1
# Chain of HSF1 (Q00613 whole entry): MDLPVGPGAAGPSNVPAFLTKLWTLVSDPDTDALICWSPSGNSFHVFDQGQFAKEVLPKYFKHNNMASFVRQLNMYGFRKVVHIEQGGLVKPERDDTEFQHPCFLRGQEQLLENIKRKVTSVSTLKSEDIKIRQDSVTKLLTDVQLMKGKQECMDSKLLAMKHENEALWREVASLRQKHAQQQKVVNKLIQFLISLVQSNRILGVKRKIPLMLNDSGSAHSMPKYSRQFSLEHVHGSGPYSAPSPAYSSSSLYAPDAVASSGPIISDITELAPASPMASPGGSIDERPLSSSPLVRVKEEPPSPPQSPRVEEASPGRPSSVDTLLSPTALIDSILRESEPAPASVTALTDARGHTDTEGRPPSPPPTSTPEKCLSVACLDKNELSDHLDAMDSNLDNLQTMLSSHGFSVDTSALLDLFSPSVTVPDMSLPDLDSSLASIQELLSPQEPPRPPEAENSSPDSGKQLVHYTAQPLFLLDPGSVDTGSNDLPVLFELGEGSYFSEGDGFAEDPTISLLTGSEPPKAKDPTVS
# Chain of ETV5 (P41161 whole entry): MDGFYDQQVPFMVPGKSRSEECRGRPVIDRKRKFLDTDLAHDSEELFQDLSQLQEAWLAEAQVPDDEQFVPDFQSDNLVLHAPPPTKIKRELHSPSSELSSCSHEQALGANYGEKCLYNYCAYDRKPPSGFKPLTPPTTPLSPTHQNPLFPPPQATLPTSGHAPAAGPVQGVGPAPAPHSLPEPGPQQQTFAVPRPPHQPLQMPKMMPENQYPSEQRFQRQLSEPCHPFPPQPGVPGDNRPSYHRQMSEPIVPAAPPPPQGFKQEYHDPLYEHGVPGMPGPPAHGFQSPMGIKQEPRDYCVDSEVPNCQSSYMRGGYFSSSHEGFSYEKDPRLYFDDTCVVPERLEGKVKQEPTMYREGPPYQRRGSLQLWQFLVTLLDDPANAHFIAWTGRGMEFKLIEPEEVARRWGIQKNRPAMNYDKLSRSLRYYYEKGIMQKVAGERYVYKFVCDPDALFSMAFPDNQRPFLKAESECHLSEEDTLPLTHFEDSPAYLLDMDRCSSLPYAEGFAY
# Chain of ELF4 (Q99607 whole entry): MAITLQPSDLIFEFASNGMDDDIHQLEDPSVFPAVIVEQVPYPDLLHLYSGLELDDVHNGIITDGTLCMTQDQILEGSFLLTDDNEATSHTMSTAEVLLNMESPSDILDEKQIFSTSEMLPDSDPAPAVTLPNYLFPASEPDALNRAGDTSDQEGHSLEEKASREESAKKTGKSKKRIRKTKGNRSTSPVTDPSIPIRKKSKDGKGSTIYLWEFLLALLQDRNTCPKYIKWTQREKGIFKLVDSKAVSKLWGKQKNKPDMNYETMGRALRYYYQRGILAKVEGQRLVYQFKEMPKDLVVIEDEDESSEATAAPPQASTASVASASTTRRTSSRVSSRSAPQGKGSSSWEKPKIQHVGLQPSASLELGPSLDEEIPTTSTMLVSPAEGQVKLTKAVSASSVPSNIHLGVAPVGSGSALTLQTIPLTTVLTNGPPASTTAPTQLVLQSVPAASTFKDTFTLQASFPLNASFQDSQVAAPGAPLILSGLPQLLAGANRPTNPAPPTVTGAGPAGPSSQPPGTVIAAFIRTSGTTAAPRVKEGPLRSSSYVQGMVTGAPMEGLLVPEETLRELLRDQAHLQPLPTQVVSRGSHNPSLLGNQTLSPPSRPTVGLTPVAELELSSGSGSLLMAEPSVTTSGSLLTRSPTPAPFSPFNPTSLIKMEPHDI
# Chain of CRX (O43186 whole entry): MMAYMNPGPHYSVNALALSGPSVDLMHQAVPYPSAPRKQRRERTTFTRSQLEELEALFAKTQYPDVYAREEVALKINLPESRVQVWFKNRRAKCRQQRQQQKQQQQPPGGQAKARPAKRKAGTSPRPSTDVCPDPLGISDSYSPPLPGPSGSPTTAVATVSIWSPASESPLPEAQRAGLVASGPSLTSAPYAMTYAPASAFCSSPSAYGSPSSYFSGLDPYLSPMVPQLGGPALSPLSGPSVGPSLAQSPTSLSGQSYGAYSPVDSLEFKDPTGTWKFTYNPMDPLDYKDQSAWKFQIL
sequence,measurement,setting,value
TTGATC,binding signal,FEV,"1.17 fold enrichment (6-mer frequency, TF over GST control)"
same,binding signal,ETV5,"1.26 fold enrichment (6-mer frequency, TF over GST control)"
same,binding signal,HSF1,"1.48 fold enrichment (6-mer frequency, TF over GST control)"
same,binding signal,SPIC,"1.25 fold enrichment (6-mer frequency, TF over GST control)"
same,binding signal,ELF4,"1.14 fold enrichment (6-mer frequency, TF over GST control)"
same,binding signal,ELK4,"1.14 fold enrichment (6-mer frequency, TF over GST control)"
same,binding signal,ETV2,"1.09 fold enrichment (6-mer frequency, TF over GST control)"
same,binding signal,ELF3,"1.01 fold enrichment (6-mer frequency, TF over GST control)"
same,binding signal,CRX,"1.71 fold enrichment (6-mer frequency, TF over GST control)"
